Integrin act MD – integrin-mediated muscular dystrophy alleviation activation | 0.064% of 350,000 active | Potency, µM (series often up to 38.3 µM), without a hit: at the highest dose activation, most hits filed as activators | AID 624291 | alpha7betagal myoblasts, beta-gal FDG fluorescence, 48 h;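 further: potency means the concentration at half of the fitted maximal effect; 100% = response of the positive control SU9516; nearly all actives have a fitted effect of over 60% in size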
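Alpha7betagal+/- myoblasts (passage 13) were plated 16-24 hr, then exposed to compounds (1:260 dilution of DMSO stock) for 48 hours at 37C. After MPER lysis, β-galactosidase reporter activity was read as FDG fluorescence (ex 480/em 540) after 30 minutes.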
USP2a inh – inhibitors of human ubiquitin-specific protease USP2a; O75604; USP2 core, Ub-CHOP2 coupled fluorogenic reporter, 485/531; Potency, µM (doses to about 38.3 µM), inactives show at the top dose activity change, negative = inhibition, most hits filed as inhibitors; 0.01% of 330,000 active;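 further: potency means the concentration at half of the fitted maximal effect; plate controls were DMSO wells for no effect and full inhibition by NEM control for full effect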
Target sequence (O75604 whole entry, looked up): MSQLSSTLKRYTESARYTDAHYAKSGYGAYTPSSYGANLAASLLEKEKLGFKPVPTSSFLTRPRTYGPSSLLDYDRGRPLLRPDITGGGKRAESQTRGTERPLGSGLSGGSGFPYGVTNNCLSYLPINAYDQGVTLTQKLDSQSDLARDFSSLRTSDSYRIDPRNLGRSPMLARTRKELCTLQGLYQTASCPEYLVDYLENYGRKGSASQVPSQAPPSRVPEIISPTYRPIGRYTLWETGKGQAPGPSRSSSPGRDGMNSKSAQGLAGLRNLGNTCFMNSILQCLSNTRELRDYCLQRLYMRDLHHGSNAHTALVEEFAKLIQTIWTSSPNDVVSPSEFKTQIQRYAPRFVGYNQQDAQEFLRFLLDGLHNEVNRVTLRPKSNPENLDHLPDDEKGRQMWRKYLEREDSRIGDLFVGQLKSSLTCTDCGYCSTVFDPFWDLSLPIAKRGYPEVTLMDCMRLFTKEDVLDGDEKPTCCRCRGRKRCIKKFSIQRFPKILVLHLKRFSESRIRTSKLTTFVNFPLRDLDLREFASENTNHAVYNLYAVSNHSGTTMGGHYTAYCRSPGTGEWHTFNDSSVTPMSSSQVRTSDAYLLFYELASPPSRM
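Cell-free coupled assay: 10nM USP2 core preincubated 30min RT with compound in Tris-HCl pH 8.0/CaCl2/CHAPS buffer, then 25nM Ub-CHOP2 and 25nM reporter substrate; fluorescence (Ex 485/Em 531) read after 60min RT, normalized to NEM inhibition, concentration-response curves fitted.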
PKM2 act – PKM2 (human) enzyme activation; Potency, µM (top dose mostly 57.5 µM), inactives show at the highest dose activation, actives largely listed as activators; purified PKM2, Kinase-Glo ATP luminescence, activation; response scale: 0% is enzyme alone, no compound; 0.34% of 260,000 active; further: potency means the concentration at half of the fitted maximal effect; on the % scale 0 is the no-effect control and ±100 the full control effect; nearly all actives have a fitted effect of over 55% in size
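Kinase-Glo luminescence reports ATP generated from ADP (0.1 mM) and PEP (0.5 mM) by purified hPK-M2 after 1 h at room temperature, pH 7.2 imidazole buffer; intermediate enzyme activity allows detecting inhibitors and activators.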
Pin1 inhibitor – human Pin1 inhibition; Q13526; Pin1 FP peptide displacement, HiFluor488, 10 min; Potency, µM (titrated, usually from 115 µM), without a hit: top-dose activity, negative = inhibition, hits mostly inhibitors; 0.009% of 390,000 active; AID 504891; active means well fitted inhibition curve with a large enough effect in the polarisation, with a control signal flat, not every such curve was filed as active; inconclusive means small, poorly fitted or top-dose-only effect, or effect the other way, or a change in a side signal; inactive means no such curve, though single readings can be large or run the other way; the % refers to the polarisation; further: potency means the concentration at half of the fitted maximal effect; on the % scale 0 is the no-effect control and ±100 the full control effect
ClpP mod – qHTS Assay for Activators of ClpP; 1.9% of 340,000 active; Potency, µM (series often up to 57.5 µM), for the others: at the highest dose activity change, negative = active; purified B. subtilis ClpP, FRET peptide cleavage, 20 min; ATP-dependent Clp protease proteolytic subunit (Bacillus subtilis (strain 168)), P80244; active means well fitted falling curve with a large enough effect; inconclusive means small, poorly fitted or top-dose-only effect; inactive means no such curve, though single readings can be large or run the other way; further: potency means the concentration at half of the fitted maximal effect; the source files actives as falling curves though it sought activators and does not explain the sign; nearly all actives have a fitted effect of over 65% in size
Target sequence (P80244 whole entry, looked up): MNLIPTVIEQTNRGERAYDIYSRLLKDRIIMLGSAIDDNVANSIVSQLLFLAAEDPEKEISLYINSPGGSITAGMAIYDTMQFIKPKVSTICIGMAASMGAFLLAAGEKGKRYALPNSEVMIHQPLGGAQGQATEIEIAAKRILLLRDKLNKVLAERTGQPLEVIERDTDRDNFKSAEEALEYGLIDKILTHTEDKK
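Buffer: 100 mM Tris/HCl pH8, 100 mM KCl, 0.05% low protease BSA, 2.5% glycerol, 0.01% Tween-20. ClpP 10 microg/mL final; 20 min RT; delta FRET normalized to ADEP and DMSO controls.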
IL2 activator – IL-2 activation; IL-2 activation reporter assay, cell-based qHTS; stimulated with anti-CD3/CD4/CD28 beads; in transgenic mouse T cells; activation, % (series mostly up to about 46 µM); 0.065% of 360,000 active; in the data active means activation above about 50%; inconclusive means mostly about 30% to 49%; further: 0% is about no effect
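Unstimulated transgenic mouse T cells preincubated 60 min with compound, then stimulated with anti-CD3/anti-CD4-coated beads plus anti-CD28 for 18 h at 37 degrees C. IL-2 response read as EGFP and DsRed fluorescence by plate cytometry.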
* marks the source's active call; other numbers are inactive results; ? = inconclusive; nt = no result shown; [ ] = another dose, or the depositor's remark. This is a sample that favours compounds with a hit; in the whole collection about 1.9% have one here. Unless noted, the call rests on the fitted dose curve; in most records, active means well fitted curve in the direction sought with a large enough effect; inconclusive means small, poorly fitted or top-dose-only effect, or another doubt; inactive means no such curve, though single readings can be large; an effect the other way counts as inactive or inconclusive.

SMILES | Integrin act MD | USP2a inh | PKM2 act | Pin1 inhibitor | ClpP mod | IL2 activator
O=C1c2ccccc2NC(c2ccccc2OCc2ccccc2)N1Cc1ccco1 (stereo not given) | nt | nt | nt | 7% | 4% | nt
CC(C)(C)CC(C)(C)N=C1Nc2ccc([N+](=O)[O-])cc2N[C@]12C[C@H]1CCCC(=O)N3CC[C@@H](C2)[C@@H]13 | nt | nt | nt | nt | 4% | nt
Nc1ccccc1S(=O)(=O)Nc1cccc2cccnc12 | nt | nt | nt | 1% | nt | nt
NC(=O)CC(NC(=O)Cc1ccc(Cl)cc1)c1ccc(NCC2CC2)c([N+](=O)[O-])c1 (stereo not given) | 6% | 0% | 21% | 40% | 2% | 0
CC1(C)C2CCC1(C)C(NC(=O)COC(=O)c1ccc(S(C)(=O)=O)c([N+](=O)[O-])c1)C2 (stereo not given) | nt | nt | nt | 4% | 0% | nt
Cn1c2ccccc2c2ncn(CCN3CCOCC3)c(=O)c21 | -25% | 3% | -6% | -16% | 32µM* | 0
CCOC(=O)CSc1cccc2cccnc12 | -46% | -1% | 1% | -2% | 16µM* | -1
Cc1cc[n+](-c2nc3ccccc3nc2[N-]S(=O)(=O)c2cccs2)cc1C | 3% | 0% | -10% | 3% | 8.9µM* | -1
CC(=O)N1c2ccccc2C(=O)OC1c1cccnc1 (stereo not given) | 18% | 3% | 6% | -5% | 28µM* | 1
O=C(CCNC(=O)c1ccc(Br)o1)NCc1ccc(Cl)cc1 | -6% | -3% | -14% | 1% | 1% | -4
CCN(CCO)Cc1cc(=O)oc2cc3c(cc12)CCC3 | -1% | 1% | -2% | 0% | -2% | 0
CC(C)(C)OC(=O)NC(Cc1ccccc1)C(=O)NC1COC2CC(n3ccc(=O)[nH]c3=O)OC12 (stereo not given) | nt | nt | nt | -4% | nt | nt
CCCCNC(=O)[C@@H]1CC=C[C@@H]2CCN(C3CCCCC3)C(=O)[C@@H]21 | nt | nt | nt | nt | 1% | nt
O=C(/C=C/c1ccc(Cl)cc1)NCCCN1CCOCC1 | -28% | -1% | -1% | -6% | 0% | -3
O=C(Nc1ccc2oc(-c3ccccc3Cl)nc2c1)c1ncn[nH]1 | -12% | 3% | -2% | 36% | -29% | 0
Cc1cc(NC(=O)c2ccc(Cl)cc2Cl)no1 | 1.4µM* | 0% | 2% | -6% | -1% | 0
CCCCC(=O)NCc1ccc(Cl)cc1 | 4% | 0% | 2% | -2% | 20µM* | 1
COC(=O)N1C(c2ccccc2)=Cc2ccccc2C1C1(C(=O)OC)CCCC1=O (stereo not given) | nt | nt | 3%[11.5 µM] | nt | nt | nt
COC(=O)c1[nH]c2ccc(C)cc2c1NC(=O)CN1CCN(c2ccc(F)cc2)CC1 | -20% | 0% | -4% | -2% | -4% | 3
COc1ccc(S(=O)(=O)N2CCN(C(=O)c3cccs3)CC2)cc1 | 6% | 7% | 14µM* | 1% | -2% | -1
Cc1ccc(-c2nc3ncccc3o2)cc1NC(=O)COc1ccccc1 | 10% | -1% | 6% | -4% | 32µM* | 0
CN(C)CCNc1nc(-c2ccco2)c2c(c1C#N)CC(C)(C)OC2 | -10% | -2% | 8% | 7% | ? | -3
CCOC(=O)N1C(C)CN(/[N+]([O-])=N/Oc2ccc([N+](=O)[O-])cc2[N+](=O)[O-])CC1C (stereo not given) | nt | nt | nt | -2% | nt | nt
O=c1[nH]c(NCCO)c(N=Cc2ccccc2)c(=O)[nH]1 | -23% | nt | nt | -21% | nt | -2
c1nc(SSc2ncc3n[nH]nc3n2)nc2n[nH]nc12 | nt | nt | nt | nt | -1% | nt
SMILES | Integrin act MD | USP2a inh | PKM2 act | Pin1 inhibitor | ClpP mod | IL2 activator
Brc1c(CSc2nc3ccccc3o2)nc2ncccn12 | -22% | 3% | -1% | -9% | 25µM* | 0
CC(=O)N1CCN(CC(=O)Nc2ccccc2Sc2ccc(Cl)cc2)CC1 | -28% | -2% | 0% | 14% | 1% | 0
CCCCN(C)CCNC(=O)c1cc2c(-c3ccccc3F)nn(C)c2s1 | 24% | 0% | nt | -5% | 25µM* | -4
C/C=C/C=C/C(=O)N1CC2(CC(c3cccc(NC(=O)/C=C/C)c3)=NO2)C[C@@H]1C(N)=O (stereo not given in full) | 21% | 9% | 8.9µM* | ? | 1% | 1
N=c1c2c(ccn1CCc1ccccc1)Oc1ccc3ccccc3c1C2c1ccccc1 (stereo not given) | nt | nt | nt | 27% | nt | nt
c1ccc2c3c([nH]c2c1)-c1[nH]ncc1CC3 | -2% | 4% | 2% | -1% | 13µM* | 0
O=C(Nc1ccc2oc(-c3ccccc3F)nc2c1)c1ccc2c(c1)OCCO2 | -3% | 1% | ? | 36% | 28µM* | -3
N#Cc1nc(Nc2cccc3ccccc23)nc(NC2CCCC2)n1 | nt | nt | nt | 14% | nt | nt
CCOC(=O)c1cnn(-c2nc3c(C)cccc3s2)c1C | 7% | 0% | -4% | 9% | -3% | 0
CCCC[C@@H]1CCCO[C@@](C(=O)NCCOC)(C(F)(F)F)C1 | nt | nt | nt | 5% | nt | nt
C(=C1c2ccccc2Oc2ccccc21)c1ccccc1 | nt | nt | nt | nt | -8% | nt
O=C(COC(=O)c1ccc(NS(=O)(=O)c2cccs2)cc1O)NCc1ccccc1 | 5% | 0% | 22µM* | 9% | 2% | -1
COc1cc2c(cc1NC(=S)Nc1cccc(C(F)(F)F)c1)oc1ccccc12 | -21% | 6% | -3% | -1% | 32µM* | 2
O=C(OC[C@@H]1CCCN2CCCC[C@H]12)c1cc2ccccc2oc1=O | 7% | 6% | 3% | 4% | 25µM* | 1
Cc1nc([N+](=O)[O-])cn1CC(=O)c1ccc2c(c1)OCCO2 | nt | nt | nt | nt | 0% | nt
Cc1cc(C(Br)(Br)Br)nc2ccccc12 | nt | nt | nt | nt | 1% | nt
Cc1ccc(S(=O)(=O)c2c(N)n(/N=C/c3ccco3)c3nc4ccccc4nc23)cc1 | 6% | 0% | 14% | ? | 8.9µM* | 2
COc1cccc(C2c3c(ncn(CCCN4CCOCC4)c3=N)Oc3ccc4ccccc4c32)c1 (stereo not given) | nt | nt | nt | 17% | nt | nt
Cc1ccc(-c2nnn3c2nc(NCCc2ccc(S(N)(=O)=O)cc2)c2ccccc23)cc1 | ? | 1% | -18% | ? | 1% | -4
COCCNC(=O)CC(NS(=O)(=O)c1ccc(NC(C)=O)cc1)C(C)C (stereo not given) | -9% | 3% | 9% | 4% | 32µM* | 1
N#Cc1c(-c2cccs2)nc(SCc2ccc(Cl)cc2)[nH]c1=O | -12% | ? | 32µM* | nt | nt | 1
C=CCn1c(SCC(=O)NCc2ccco2)nnc1-c1cccc(N(C)C)c1 | nt | nt | nt | nt | 0% | nt
CC(=O)Nc1ccc(/C=C/c2ccnc3ccccc23)cc1 | nt | nt | nt | nt | 32% | nt
CC(=O)Nc1cc([N+](=O)[O-])cc(NC(C)=O)c1NC(C)=O | nt | nt | nt | nt | 1% | nt
CCCN(CC(=O)Nc1ccc(Cl)cc1Cl)C(=O)/C=C/c1cc(OC)ccc1OC | -22% | -2% | 23% | 5% | 16µM* | 1
O=C(CCS(=O)(=O)c1nc(-c2cccs2)cc(C(F)(F)F)n1)Nc1ccc(Br)cc1 | nt | nt | nt | 12% | 32µM* | nt
Cc1cc2nc(-c3ccc(SCC(=O)N4CCN(C(=O)c5ccco5)CC4)nc3)[nH]c2cc1C | -4% | -3% | -15% | ? | ? | -3

Screens (PubChem)
